Molecules are shown by their SMILES. Records with an inconclusive call do not appear. Unmarked numbers belong to inactive results. The source made the active and inactive calls. The call rests on the fitted dose curve; in most records, active means well fitted cell-killing curve with a large enough effect in the repeat runs; inconclusive means weak or mixed curves, or effect the other way; inactive means flat fitted curve, though single readings scatter.

The results in this text go back to PubChem BioAssay (Tox21).

The nature of assay [1]: cAMP Responsive Elements (CRE) small molecule antagonists, cell-based qHTS assay: qHTS cell viability counter screen (AID 2060913). Further: nearly all actives have a fitted effect of over 40% in size. Put shortly:
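Cytotoxicity read in the same wells as the CRE-bla HEK293T antagonist assay: after 3 h compound with 0.25 uM NKH477 final and 2 h beta-lactamase substrate, CellTiter-Glo luminescence measured.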
(qHTS replaces the single test concentration by a dilution series.)

A short description of assay [2]: cAMP Responsive Elements (CRE) small molecule agonists, cell-based qHTS assay: qHTS cell viability counter screen (AID 2060914).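 Further: viability read after 3 h of compound exposure; nearly all actives have a fitted effect of over 50% in size.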 Put shortly:
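CRE-bla HEK293T cells in 10% dialyzed FBS medium were exposed to compounds for 3 h at 37C after 18 h plating. CellTiter-Glo was then added in the same wells, and luminescence was read after 30 min at room temperature.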
On the % scale 0 is the no-effect control and ±100 the full control effect.

As to `Nc1c(Cl)cc(Cl)cc1[N+](=O)[O-]`, the Potency entry in assay [1] and in assay [2] was “inactive” in each case.
Consider `NC(=O)c1ccccc1`, for which the Potency entry in assay [1] and in assay [2] was “inactive” each time.
As for `CCc1ccc2c(c1)C(=O)c1ccccc1C2=O`, the Potency entry in assay [1] and in assay [2] was “inactive” each time.
In the case of `ClC(Cl)Cl`, the Potency entry in assay [1] and in assay [2] was “inactive” each time.
`N[C@@H](Cc1cc(I)c(Oc2cc(I)c(O)c(I)c2)c(I)c1)C(=O)O`: the Potency result in assay [1] and in assay [2] was “inactive” throughout.
As for `O=C(O)C1(C(=O)Nc2ccc(Cl)cc2Cl)CC1`, the Potency entry in assay [1] and in assay [2] was “inactive” in each case.
On to `CC(=O)N(c1onc(C)c1C)S(=O)(=O)c1ccc(N)cc1`, for which the Potency result in assay [1] and in assay [2] was “inactive” in each case.
With `N[C@H](C(=O)O)c1ccc(O)cc1`, in assay [1], the viability change, negative = cytotoxic was 2.5% [at 18.9 µM]. Besides, in assay [2], the activity change, negative = cytotoxicity is -13.1% [at 18.9 µM].
`N#C[C@@H]1C[C@@H]2C[C@@H]2N1C(=O)[C@@H](N)C12CC3CC(CC(O)(C3)C1)C2`: the Potency result in assay [1] and in assay [2] was “inactive” each time.
As to `CCCCC(CC)CO` (configuration not stated), the Potency entry in assay [1] and in assay [2] was “inactive” each time.
Take `Nc1cc([N+](=O)[O-])ccc1Cl`: the Potency result in assay [1] and in assay [2] was “inactive” in each case.
`COC(=O)[C@H]1[C@H]2C[C@@H]3c4[nH]c5cc(OC)ccc5c4CCN3C[C@H]2C[C@@H](OC(=O)/C=C/c2ccc(O)c(OC)c2)[C@@H]1OC`: the Potency entry in assay [1] and in assay [2] was “inactive” in each case.
On to `CCNc1cccc(C)c1`, for which the Potency entry in assay [1] and in assay [2] was “inactive” throughout.
For the compound `CCCCCCCO`, the Potency result in assay [1] and in assay [2] was “inactive” in each case.
With `CCC1=C(C)CN(C(=O)NCCc2ccc(S(=O)(=O)NC(=O)NC3CCC(C)CC3)cc2)C1=O` (configuration not stated), the Potency result in assay [1] and in assay [2] was “inactive” each time.
For `CCCN(C1CCN(C(=O)C2CCNCC2)CC1)[C@@H]1CCc2ccc(OC)cc2C1`, the Potency entry in assay [1] and in assay [2] was “inactive” throughout.
Regarding `CC(=O)CCC(C)C`, the Potency entry in assay [1] and in assay [2] was “inactive” in each case.
Regarding `CC(=O)N[C@@H](CS)C(=O)O`, the Potency entry in assay [1] and in assay [2] was “inactive” throughout.
`CCCCCCCCCCO[C@@H]1O[C@H](CO)[C@@H](O)[C@H](O)[C@H]1O`: the Potency entry in assay [1] and in assay [2] was “inactive” each time.
For `NC(=O)c1ccccc1Cl`, the Potency result in assay [1] and in assay [2] was “inactive” throughout.
Take `O=Cc1ccc(C(=O)O)cc1`: the Potency result in assay [1] and in assay [2] was “inactive” throughout.
In the case of `O=C(O)CCc1nc(-c2ccccc2)c(-c2ccccc2)o1`, the Potency entry in assay [1] and in assay [2] was “inactive” throughout.
Consider `S=P(N1CC1)(N1CC1)N1CC1`, for which the Potency result in assay [1] and in assay [2] was “inactive” each time.
Consider `CCC/C=C/C=O`, for which the Potency entry in assay [1] and in assay [2] was “inactive” in each case.
With `Clc1ccccc1CN1CCc2sccc2C1`, the Potency entry in assay [1] and in assay [2] was “inactive” throughout.
Turning to `Cc1ncc([N+](=O)[O-])n1CC(O)CCl` (configuration not stated), the Potency result in assay [1] and in assay [2] was “inactive” in each case.
For `Cc1ncc([N+](=O)[O-])n1CC(C)O` (configuration not stated), the Potency result in assay [1] and in assay [2] was “inactive” in each case.
As to `OCCOCCN1CCN(C2=Nc3ccccc3Sc3ccccc32)CC1`, the Potency entry in assay [1] and in assay [2] was “inactive” throughout.
Consider `O=c1[nH]cnc2c1ncn2[C@@H]1O[C@H](CO)[C@@H](O)[C@H]1O`, for which the Potency result in assay [1] and in assay [2] was “inactive” throughout.
Regarding `c1ccc2c(c1)CCC2`, the Potency result in assay [1] and in assay [2] was “inactive” each time.
For the compound `NC(N)=O`, the Potency result in assay [1] and in assay [2] was “inactive” in each case.
As for `Cc1ccc(NC(N)=O)cc1`, the Potency result in assay [1] and in assay [2] was “inactive” throughout.
With `CCCCCCCCCC(=O)O`, the Potency result in assay [1] and in assay [2] was “inactive” in each case.
Consider `Cc1cc(C(C)(C)C)c(O)c(C)c1Cn1c(=O)n(Cc2c(C)cc(C(C)(C)C)c(O)c2C)c(=O)n(Cc2c(C)cc(C(C)(C)C)c(O)c2C)c1=O`, for which the Potency entry in assay [1] and in assay [2] was “inactive” in each case.
On to `Cc1cc(Nc2ccc(O)cc2)ccc1N`, for which the Potency entry in assay [1] and in assay [2] was “inactive” in each case.
Take `Cc1ccc([N+](=O)[O-])cc1Cl`: the Potency entry in assay [1] and in assay [2] was “inactive” each time.
For the compound `CCCOC(=O)CCCCC(=O)OCCC`, the Potency result in assay [1] and in assay [2] was “inactive” in each case.
As for `O=C(O)c1c(Cl)ccc(Cl)c1Cl`, the Potency result in assay [1] and in assay [2] was “inactive” throughout.
For the compound `CC1CCc2nccnc21` (configuration not stated), the Potency result in assay [1] and in assay [2] was “inactive” throughout.
With `C[C@H]1C[C@@H]2[C@H]([C@@H](O)C[C@@]3(C)[C@H]2CC[C@]3(O)C(=O)CO)[C@@]2(C)C=CC(=O)C=C12`, the Potency entry in assay [1] and in assay [2] was “inactive” each time.
As for `C/C(=C\C(C)CC(C)CC(C)C)C1CC(=O)OC1=O` (configuration not stated), the Potency result in assay [1] and in assay [2] was “inactive” throughout.
Consider `CC(=O)OCCC1CCCCC1`, for which the Potency result in assay [1] and in assay [2] was “inactive” each time.
Regarding `CC(C)(C)c1ccccc1`, the Potency result in assay [1] and in assay [2] was “inactive” throughout.
Turning to `CCCCN1CCCC[C@H]1C(=O)Nc1c(C)cccc1C`, the Potency result in assay [1] and in assay [2] was “inactive” in each case.
Consider `FC(F)(F)C(F)(F)C(F)(F)C(F)(F)C(F)(F)C(F)(F)C(F)(F)C(F)(F)C(F)(F)C(F)(F)F`, for which, in assay [1], the viability change, negative = cytotoxic is 10.4% [at 8.39 µM]. In addition, the activity change, negative = cytotoxicity in assay [2] was -0.902% [at 8.39 µM].
For `CCCCCCCCCCCCCCCCCCO`, the Potency entry in assay [1] and in assay [2] was “inactive” each time.
On to `CN(C)c1ccc(C(=N)c2ccc(N(C)C)cc2)cc1`, for which the Potency result in assay [1] and in assay [2] was “inactive” each time.
On to `COc1cc(OC)nc(NC(=O)NS(=O)(=O)Nc2ccccc2C(=O)N(C)C)n1`, for which the Potency result in assay [1] and in assay [2] was “inactive” each time.
In the case of `S=C(SSSSSSC(=S)N1CCCCC1)N1CCCCC1`, in assay [1], the viability change, negative = cytotoxic was 6.65% [at 18.9 µM]. Besides, in assay [2], the activity change, negative = cytotoxicity was -4.69% [at 18.9 µM].
Take `CCCSS/C(CCO)=C(\C)N(C=O)Cc1cnc(C)nc1N`: the Potency entry in assay [1] and in assay [2] was “inactive” throughout.
With `C(=C\c1ccccc1)/CN1CCN(C(c2ccccc2)c2ccccc2)CC1`, the Potency entry in assay [1] and in assay [2] was “inactive” each time.
